Drawing on PubChem BioAssay (EPA / NIEHS), this text covers AC50 and outcome for 7 molecules.

The source made the active and inactive calls. Rule for the calls: active = hit-call score of the fitted dose curve at least 0.9, where 1 is the maximum; inactive = score below 0.9.

As usually defined, the AC50 is the concentration at which the activity in the assay is half-maximal.

Conditions in all cases: mRNA level, 48 h; actives raise or lower the signal
Read-out in experiment [1]: Tumor necrosis factor receptor superfamily member 6 (Homo sapiens) (UniProt P25445)
The experiment in a line: LTEA_HepaRG_FAS: Life Technologies and Expression Analysis (LTEA) Assay for Fas cell surface death receptor (FAS) using HepaRG (AID 2283447). The essentials: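 FAS transcript level was measured by TaqMan qRT-PCR against three housekeeping genes after 48 h chemical exposure. Cells were HepaRG, 0.5% DMSO vehicle, with a top concentration of 100 uM and half-log dilutions over eight points, in duplicate.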

Read-out in experiment [2]: Fatty acid synthase (Homo sapiens) (UniProt P49327)
The experiment can be described thus: LTEA_HepaRG_FASN: Life Technologies and Expression Analysis (LTEA) Assay for Fatty Acid Synthase (FASN) using HepaRG (AID 2283448). The essentials: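 FASN transcript measured by TaqMan qRT-PCR, normalised to three housekeeping genes, after 48 h chemical exposure of HepaRG cells. Eight-point half-log series from 100 uM in 0.5% DMSO, duplicates; gain or loss fitted against vehicle.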

Read-out in experiment [3]: Cyclin Dependent Kinase Inhibitor 1A (CDKN1A), CDKN1A (gene 1026)
The experiment in a line: LTEA_HepaRG_CDKN1A: Life Technologies and Expression Analysis (LTEA) Assay for Cyclin Dependent Kinase Inhibitor 1A (CDKN1A) using HepaRG (AID 2283450). The essentials:
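Differentiated HepaRG cells in serum-free induction medium, exposed 48 h in duplicate to eight half-log concentrations up to 100 uM in 0.5% DMSO. mRNA measured by TaqMan qRT-PCR, normalized to ACTB, GAPDH, POLR2A; bidirectional fit versus DMSO.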

Read-out in experiment [4]: Cyclin D1 (CCND1), CCND1 (gene 595)
The experiment in a line: LTEA_HepaRG_CCND1: Life Technologies and Expression Analysis (LTEA) Assay for Cyclin D1 (CCND1) using HepaRG (AID 2283451).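 For AC50: TaqMan qRT-PCR transcript level normalised to ACTB GAPDH and POLR2A housekeeping genes.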 The essentials:
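Differentiated HepaRG cells exposed 48 h in serum-free induction medium to eight half-log concentrations from 100 uM top, 0.5% DMSO, duplicates. CCND1 mRNA measured by Fluidigm TaqMan qRT-PCR, normalised to ACTB, GAPDH, POLR2A; bidirectional fit.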

Read-out in experiment [5]: flavin-containing dimethylaniline monooxygenases 3 (FMO3), FMO3 (gene 2328)
The experiment can be described thus: LTEA_HepaRG_FMO3: Life Technologies and Expression Analysis (LTEA) Assay for flavin-containing dimethylaniline monooxygenases 3 (FMO3) using HepaRG (AID 2283453). In a few lines: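 FMO3 transcript quantified by TaqMan qRT-PCR against three housekeeping genes after 48 h chemical exposure of HepaRG cells. Eight-point half-log series, top 100 uM, 0.5% DMSO vehicle; phenobarbital 1mM induction control; up- or down-regulation fitted.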

Read-out in experiment [6]: Cytochrome P450 (CYP1A1), CYP1A1 (gene 1543)
The experiment can be described thus: LTEA_HepaRG_CYP1A1: Life Technologies and Expression Analysis (LTEA) Assay for Cytochrome P450 (CYP1A1) using HepaRG (AID 2283454). The essentials: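 Differentiated human HepaRG cells, after 48 h plating, exposed in duplicate for 48 h in serum-free induction medium to 8 half-log concentrations up to 100 uM in 0.5% DMSO. CYP1A1 mRNA by qRT-PCR, normalized to ACTB/GAPDH/POLR2A; bidirectional fit versus DMSO.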

Read-out in experiment [7]: CFLAR gene, CFLAR (gene 8837)
The experiment in a line: LTEA_HepaRG_CFLAR: Life Technologies and Expression Analysis (LTEA) Assay for CFLAR gene using HepaRG (AID 2283455). In a few lines:
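Transcript level by qRT-PCR (normalized to ACTB, GAPDH and POLR2A) after 48 h chemical exposure of HepaRG cells, top concentration 100 uM with half-log steps, 0.5% DMSO vehicle, duplicates; fitted bidirectionally against DMSO baseline.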

Read-out in experiment [8]: Forkhead box O3 (FOXO3), FOXO3 (gene 2309)
The experiment in a line: LTEA_HepaRG_FOXO3: Life Technologies and Expression Analysis (LTEA) Assay for Forkhead box O3 (FOXO3) using HepaRG (AID 2283459). In a few lines: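 FOXO3 transcript measured by qRT-PCR (normalized to ACTB, GAPDH, POLR2A) after 48 h exposure of HepaRG cells in serum-free induction medium. Duplicates, eight half-log concentrations up to 100 uM, 0.5% DMSO; gain or loss fitted against DMSO.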

Read-out in experiment [9]: ABC Transporter (ABCB1), ABCB1 (gene 5243)
The experiment can be described thus: LTEA_HepaRG_ABCB1: Life Technologies and Expression Analysis (LTEA) Assay for ABC Transporter (ABCB1) using HepaRG (AID 2283460). The essentials:
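ABCB1 transcript level measured by TaqMan qRT-PCR against three housekeeping genes after 48 h chemical exposure of differentiated HepaRG cells. Top concentration 100 uM, half-log steps, eight points, 0.5% DMSO vehicle; bidirectional fit relative to DMSO.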

Read-out in experiment [10]: growth arrest and DNA damage 45 (GADD45B), GADD45B (gene 4616)
The experiment can be described thus: LTEA_HepaRG_GADD45B: Life Technologies and Expression Analysis (LTEA) Assay for growth arrest and DNA damage 45 (GADD45B) using HepaRG (AID 2283461). The essentials:
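Differentiated human HepaRG cells in serum-free induction medium exposed 48 h in duplicate to eight concentrations, top 100 uM, half-log steps, 0.5% DMSO. GADD45B mRNA by TaqMan qRT-PCR, normalized to ACTB, GAPDH, POLR2A; bidirectional fit versus DMSO.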

Read-out in experiment [11]: ABC Transporter (ABCB11), ABCB11 (gene 8647)
The experiment can be described thus: LTEA_HepaRG_ABCB11: Life Technologies and Expression Analysis (LTEA) Assay for ABC Transporter (ABCB11) using HepaRG (AID 2283463). The essentials: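 ABCB11 transcript levels quantified by TaqMan qRT-PCR against three housekeeping genes after 48 h chemical exposure of HepaRG cultures. Concentrations up to 100 uM in half-log steps, 0.5% DMSO vehicle; both induction and suppression scored.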

Read-out in experiment [12]: Forkhead box O1 (FOXO1), FOXO1 (gene 2308)
The experiment can be described thus: LTEA_HepaRG_FOXO1: Life Technologies and Expression Analysis (LTEA) Assay for Forkhead box O1 (FOXO1) using HepaRG (AID 2283456). In a few lines:
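FOXO1 transcript quantified by qRT-PCR after 48 h chemical exposure (top 100 uM, half-log steps, 0.5% DMSO) of HepaRG cells, housekeeping-normalized (ACTB/GAPDH/POLR2A). Changes fitted in both directions relative to vehicle.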

Read-out in experiment [13]: growth arrest and DNA damage 45 (GADD45A), GADD45A (gene 1647)
The experiment in a line: LTEA_HepaRG_GADD45A: Life Technologies and Expression Analysis (LTEA) Assay for growth arrest and DNA damage 45 (GADD45A) using HepaRG (AID 2283458). The essentials: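 GADD45A expression was measured by TaqMan qRT-PCR against three housekeeping genes (ACTB, GAPDH, POLR2A) after 48 h treatment of HepaRG cells. Eight-point half-log series up to 100 uM in 0.5% DMSO, run in duplicate.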

Read-out in experiment [14]: Cyclin D2 (CCND2), CCND2 (gene 894)
The experiment can be described thus: LTEA_HepaRG_CCND2: Life Technologies and Expression Analysis (LTEA) Assay for Cyclin D2 (CCND2) using HepaRG (AID 2283449). In a few lines:
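CCND2 transcript levels, quantified by qRT-PCR and normalised to three housekeeping genes, were fitted bidirectionally against 0.5% DMSO. HepaRG cultures were dosed 48 h in duplicate with an 8-point half-log series up to 100 uM.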

Read-out in experiment [15]: ABC Transporter (ABCC3), ABCC3 (gene 8714)
The experiment can be described thus: LTEA_HepaRG_ABCC3: Life Technologies and Expression Analysis (LTEA) Assay for ABC Transporter (ABCC3) using HepaRG (AID 2283462). In a few lines:
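Differentiated human HepaRG cells exposed 48 h in serum-free induction medium, 0.5% DMSO vehicle, 8-point half-log series to 100 uM in duplicate. ABCC3 mRNA by qRT-PCR, normalised to ACTB, GAPDH, POLR2A; bidirectional fit vs DMSO.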

Sequence of Fatty acid synthase (Homo sapiens) (P49327 whole entry, looked up): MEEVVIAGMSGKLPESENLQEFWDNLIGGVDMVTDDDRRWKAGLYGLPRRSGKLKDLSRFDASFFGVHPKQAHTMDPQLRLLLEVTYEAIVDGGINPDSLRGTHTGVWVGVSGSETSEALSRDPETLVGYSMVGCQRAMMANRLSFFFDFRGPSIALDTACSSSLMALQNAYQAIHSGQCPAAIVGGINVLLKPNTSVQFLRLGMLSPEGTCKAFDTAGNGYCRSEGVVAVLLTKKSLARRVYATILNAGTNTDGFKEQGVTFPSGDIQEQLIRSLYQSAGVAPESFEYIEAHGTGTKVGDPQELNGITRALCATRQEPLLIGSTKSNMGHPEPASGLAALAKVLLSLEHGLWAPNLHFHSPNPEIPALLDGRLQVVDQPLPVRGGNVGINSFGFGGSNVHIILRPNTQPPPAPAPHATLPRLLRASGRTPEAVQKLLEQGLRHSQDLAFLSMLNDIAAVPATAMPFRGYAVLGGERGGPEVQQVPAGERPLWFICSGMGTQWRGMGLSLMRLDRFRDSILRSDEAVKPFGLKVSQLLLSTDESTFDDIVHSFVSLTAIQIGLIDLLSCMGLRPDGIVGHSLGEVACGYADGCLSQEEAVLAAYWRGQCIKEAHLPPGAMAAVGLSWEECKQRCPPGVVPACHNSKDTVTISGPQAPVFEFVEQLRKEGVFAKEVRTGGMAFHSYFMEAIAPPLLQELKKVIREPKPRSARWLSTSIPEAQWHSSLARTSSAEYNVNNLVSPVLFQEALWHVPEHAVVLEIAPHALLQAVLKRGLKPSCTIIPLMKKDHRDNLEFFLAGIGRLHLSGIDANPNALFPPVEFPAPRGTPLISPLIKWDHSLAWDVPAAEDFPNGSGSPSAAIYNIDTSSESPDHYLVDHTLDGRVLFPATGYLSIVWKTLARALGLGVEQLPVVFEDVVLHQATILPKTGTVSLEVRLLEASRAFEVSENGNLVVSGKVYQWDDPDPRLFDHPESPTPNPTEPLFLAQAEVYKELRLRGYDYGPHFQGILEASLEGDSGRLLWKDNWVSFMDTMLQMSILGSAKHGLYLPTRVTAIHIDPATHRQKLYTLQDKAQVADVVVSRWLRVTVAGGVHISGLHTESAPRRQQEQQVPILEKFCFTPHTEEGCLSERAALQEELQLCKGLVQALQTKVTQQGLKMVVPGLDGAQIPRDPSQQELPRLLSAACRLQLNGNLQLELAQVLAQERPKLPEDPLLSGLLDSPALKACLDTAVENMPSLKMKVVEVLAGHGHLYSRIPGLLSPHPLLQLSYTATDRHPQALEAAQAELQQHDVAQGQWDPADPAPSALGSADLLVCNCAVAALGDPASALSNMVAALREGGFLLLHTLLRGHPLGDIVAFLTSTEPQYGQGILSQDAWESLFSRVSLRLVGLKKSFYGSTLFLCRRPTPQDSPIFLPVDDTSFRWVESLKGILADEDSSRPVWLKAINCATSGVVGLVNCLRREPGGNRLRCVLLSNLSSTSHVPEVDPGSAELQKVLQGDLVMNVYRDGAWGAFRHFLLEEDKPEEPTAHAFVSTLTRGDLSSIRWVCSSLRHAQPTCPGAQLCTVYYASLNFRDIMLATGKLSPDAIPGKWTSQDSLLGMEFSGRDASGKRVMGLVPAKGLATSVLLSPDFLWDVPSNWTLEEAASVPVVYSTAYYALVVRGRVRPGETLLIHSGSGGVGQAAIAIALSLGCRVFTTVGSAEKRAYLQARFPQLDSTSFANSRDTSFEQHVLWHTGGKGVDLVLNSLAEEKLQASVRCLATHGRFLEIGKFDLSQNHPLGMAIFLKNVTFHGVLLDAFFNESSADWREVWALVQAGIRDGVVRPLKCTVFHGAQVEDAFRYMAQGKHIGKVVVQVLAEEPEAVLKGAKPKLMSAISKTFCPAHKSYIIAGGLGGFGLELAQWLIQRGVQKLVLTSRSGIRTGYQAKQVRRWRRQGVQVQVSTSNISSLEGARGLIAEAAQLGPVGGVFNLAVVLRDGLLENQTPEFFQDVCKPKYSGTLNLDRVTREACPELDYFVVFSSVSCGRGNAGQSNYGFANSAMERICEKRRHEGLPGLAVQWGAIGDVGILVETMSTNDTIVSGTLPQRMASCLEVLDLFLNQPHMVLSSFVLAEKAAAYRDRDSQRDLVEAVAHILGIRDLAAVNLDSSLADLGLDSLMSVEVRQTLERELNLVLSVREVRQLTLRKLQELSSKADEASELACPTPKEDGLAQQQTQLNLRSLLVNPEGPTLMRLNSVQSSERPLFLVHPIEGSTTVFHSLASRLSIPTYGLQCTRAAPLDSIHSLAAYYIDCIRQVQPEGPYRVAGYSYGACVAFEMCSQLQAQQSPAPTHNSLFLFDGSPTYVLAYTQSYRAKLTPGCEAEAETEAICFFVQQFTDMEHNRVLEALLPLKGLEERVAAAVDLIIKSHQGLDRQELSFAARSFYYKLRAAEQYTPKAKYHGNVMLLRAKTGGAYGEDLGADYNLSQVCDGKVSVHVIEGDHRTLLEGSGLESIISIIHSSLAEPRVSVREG

For `Cc1nn(C)c(Oc2ccccc2)c1C=NOCc1ccc(C(=O)OC(C)(C)C)cc1`, the AC50 is 8.31 µM (active) in experiment [1]; 6.99 µM (active) in experiment [3]; 83.9 µM (active) in experiment [4]; 2.87 µM (active) in experiment [5]; 19.6 µM (active) in [6]; 9.19 µM (active) in experiment [9]. The AC50 in experiment [11] is 3.08 µM (active). Further, the molecule was called inactive in experiment [2], in experiment [7], in experiment [8] and in experiment [10].

On to `CCCCOC(=O)C(C)Oc1ccc(Oc2ccc(C(F)(F)F)cn2)cc1` (configuration not stated), for which the molecule was classed as inactive in [1], in [2], in experiment [3], in experiment [4], in [5] and in experiment [7]. The molecule was classed as inactive in experiment [12], in experiment [13], in experiment [8], in [9], in experiment [10] and in experiment [11].

Take `COC(=O)c1ccccc1C(=O)O`: the result in [1], in experiment [2], in [14], in experiment [3], in experiment [4] and in experiment [5] was inactive. The molecule was classed as inactive in experiment [7], in [13], in experiment [8], in experiment [9], in experiment [10] and in experiment [15]. The call in [11] was inactive.

For `CCOC(=O)COc1cc(-n2ncc(C(F)(F)F)c(C)c2=O)c(F)cc1Cl`, the outcome in experiment [1], in experiment [2], in experiment [14], in [3], in experiment [4] and in experiment [5] was inactive. Moreover, the molecule was classed as inactive in [7], in experiment [8], in [9], in experiment [10], in experiment [15] and in [11].

In the case of `O=C(c1ccc(O)cc1O)c1ccc(O)cc1O`, the molecule was classed as inactive in [1], in [2], in experiment [14], in experiment [3], in [4] and in experiment [5]. Moreover, the result in [6], in [7], in [13], in experiment [8], in [9] and in [10] was inactive. Further, the outcome in experiment [11] was inactive.

With `COC(=O)c1ccc(I)cc1S(=O)(=O)NC(=O)Nc1nc(C)nc(OC)n1`, the outcome in experiment [1], in experiment [2], in experiment [14], in [3], in experiment [4] and in experiment [5] was inactive. In addition, the molecule was called inactive in experiment [7], in [8], in experiment [9], in experiment [10], in experiment [15] and in experiment [11].

Consider `CCCOC(=O)c1ccc(C(=O)OCCC)nc1`, for which the outcome in experiment [1], in experiment [2], in [14], in [3], in [4] and in experiment [5] was inactive. For the same molecule, the outcome in [7], in [12], in experiment [13], in [8], in [9] and in experiment [10] was inactive. For the same molecule, the result in [11] was inactive. In addition, the AC50 in experiment [6] was 24.8 µM (active).
